In PubChem BioAssay (NCATS):
Inconclusive results are not listed. The source made the active and inactive calls. Unless noted, calls follow the shape of the dose curve; as a rule, active = well fitted curve in the direction sought with a large enough effect; inconclusive = small, poorly fitted or top-dose-only effect, or another doubt; inactive = no such curve, though single readings can be large; an effect the other way counts as inactive or inconclusive.

Assays:
[1] = NFAT Signaling Pathway (AID 444; active = well fitted curve in either direction with a large enough effect, not every such curve was filed as active;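 also: carbachol stimulus at about its EC50 of 1 µM final; % is scaled to controls: 0 for no effect and ±100 for the full control effect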); details: Jurkat NFAT-bla M1, carbachol, beta-lactamase ratio, 5 h; at 38 µM (top of the series)
How it was run: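 Jurkat cells carrying an NFAT-driven β-lactamase reporter and co-transfected muscarinic M1 receptor were treated with compound plus carbachol (1 uM final, an EC50 level) for 5 h at 37 °C. CCF4 loading followed for 1 h at RT; 460/530 nm ratio gave %activity.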

[2] = Stat Signaling Pathway (AID 446; active = well fitted curve in either direction with a large enough effect, not every such curve was filed as active;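 also: ME-180 cervical cancer cells given 40 pM IL-6 alongside compound; SIE-controlled beta-lactamase reporter measured as 460/530 nm FRET emission ratio; % is scaled to controls: 0 for no effect and ±100 for the full control effect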); details: ME-180 SIE beta-lactamase reporter, IL-6 stimulated, 5 h; at 38 µM (top of the series)
How it was run: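 ME-180 SIE-bla cells; overnight plating; cpd + IL-6 40 pM, 5 h, 37 C; LiveBLAzer 2.5 h RT; 460/530 nm emission ratio. Normalized to 300 pM IL-6 and 125 nM JAK inhibitor controls.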

[3] = biological target: Glucocorticoid receptor (Homo sapiens) (UniProt P04150); assay: GR-GFP Redistribution (AID 450;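 active = compounds whose dose series gives a full or clear partial fitted curve of increased nuclear translocation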; also: potency is read from the fitted curve at half-maximal effect); details: U2OS GR-GFP nuclear translocation, laser cytometry, 2 h
Sequence of Glucocorticoid receptor (Homo sapiens) (P04150 whole entry, looked up, the tested form may be a part): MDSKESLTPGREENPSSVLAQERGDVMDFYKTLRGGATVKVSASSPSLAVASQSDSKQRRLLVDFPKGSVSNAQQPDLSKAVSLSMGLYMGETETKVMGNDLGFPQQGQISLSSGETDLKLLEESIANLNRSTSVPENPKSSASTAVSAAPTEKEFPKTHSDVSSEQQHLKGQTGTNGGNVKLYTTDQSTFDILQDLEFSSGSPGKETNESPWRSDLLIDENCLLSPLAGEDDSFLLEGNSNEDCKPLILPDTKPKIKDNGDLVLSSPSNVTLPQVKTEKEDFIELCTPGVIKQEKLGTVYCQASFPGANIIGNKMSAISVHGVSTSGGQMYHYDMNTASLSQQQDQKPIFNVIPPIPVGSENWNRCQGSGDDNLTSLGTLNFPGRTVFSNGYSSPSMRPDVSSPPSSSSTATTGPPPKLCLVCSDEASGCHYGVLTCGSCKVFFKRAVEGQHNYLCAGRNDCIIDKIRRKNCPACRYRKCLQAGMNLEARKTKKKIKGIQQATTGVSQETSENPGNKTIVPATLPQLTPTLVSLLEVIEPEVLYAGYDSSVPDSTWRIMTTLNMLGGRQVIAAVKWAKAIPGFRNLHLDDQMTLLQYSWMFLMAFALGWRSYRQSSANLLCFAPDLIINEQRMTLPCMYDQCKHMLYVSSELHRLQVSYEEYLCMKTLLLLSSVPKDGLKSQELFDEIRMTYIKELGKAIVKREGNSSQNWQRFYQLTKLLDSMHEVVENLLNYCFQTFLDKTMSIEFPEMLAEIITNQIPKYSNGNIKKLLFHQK

[4] = biological target: Glucocorticoid receptor (Homo sapiens) (UniProt P04150); assay: GR-EFC Redistribution (AID 451; calls by dose curve; also: potency is read from the fitted curve at half-maximal effect); details: CHO-K1 GR-EFC translocation, beta-gal luminescence, 2 h
How it was run: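 CHO-K1 cells stably expressing nuclear-localized β-gal enzyme acceptor and GR fused C-terminally to the enzyme donor fragment; ligand-driven nuclear translocation restores β-gal by complementation. Compounds titrated up to 46 uM final, 2 h at 37 °C; luminescence read.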

[5] = biological target: Mitogen-activated protein kinase 10 (Mus musculus) (UniProt Q61831); assay: JNK3 AlphaScreen Assay (AID 530; active = well fitted curve in either direction with a large enough effect, not every such curve was filed as active;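 also: kinase came from lysate of stimulated human HepG2 cells; signal reports phosphorylation of biotinylated GST-cJun 1-79 at Ser73 with 10 µM ATP; % is scaled to controls: 0 for no effect and ±100 for the full control effect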)
How it was run: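 JNK3 came from HepG2 lysates pre-activated with IL-1beta and TNF-alpha and phosphorylated biotinylated GST-cJun (1-79) at 10 uM ATP, pH 7.6, room temperature. Compounds were titrated. AlphaScreen signal used anti-phospho-cJun (Ser73) antibody.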

[6] = biological target: 3',5'-cyclic-AMP phosphodiesterase 4B (Homo sapiens) (UniProt Q07343); assay: qHTS Assay for Inhibitors of PDE-IV (AID 607; active = well fitted activation curve with a large enough effect in the main read-out, with a control signal flat, not every such curve was filed as active; also: % of control where 0% means no effect)
Sequence of 3',5'-cyclic-AMP phosphodiesterase 4B (Homo sapiens) (Q07343 whole entry, looked up): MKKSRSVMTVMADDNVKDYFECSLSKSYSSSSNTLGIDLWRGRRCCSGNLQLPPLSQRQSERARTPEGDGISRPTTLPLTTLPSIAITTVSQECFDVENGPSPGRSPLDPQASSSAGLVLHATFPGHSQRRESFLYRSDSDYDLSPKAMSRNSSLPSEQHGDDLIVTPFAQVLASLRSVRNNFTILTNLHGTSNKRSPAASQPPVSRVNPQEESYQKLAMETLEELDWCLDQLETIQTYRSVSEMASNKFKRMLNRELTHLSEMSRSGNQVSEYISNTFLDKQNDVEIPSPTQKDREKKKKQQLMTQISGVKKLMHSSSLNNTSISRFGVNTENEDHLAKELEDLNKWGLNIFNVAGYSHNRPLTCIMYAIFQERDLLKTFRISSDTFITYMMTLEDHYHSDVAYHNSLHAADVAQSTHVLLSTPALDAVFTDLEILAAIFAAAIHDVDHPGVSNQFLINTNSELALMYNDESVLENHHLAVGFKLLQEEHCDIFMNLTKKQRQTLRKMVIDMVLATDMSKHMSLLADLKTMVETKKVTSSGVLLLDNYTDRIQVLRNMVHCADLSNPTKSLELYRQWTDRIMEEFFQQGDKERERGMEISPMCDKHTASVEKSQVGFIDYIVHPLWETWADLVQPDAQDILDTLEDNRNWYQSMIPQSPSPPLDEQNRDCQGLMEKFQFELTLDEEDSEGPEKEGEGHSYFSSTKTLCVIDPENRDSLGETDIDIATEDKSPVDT
How it was run: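 ACTOne HEK293 cells carry a modified cAMP-gated CNG channel and express endogenous PDE4; plated 1000 cells/well, compounds up to 22.9 uM final. Membrane-potential dye fluorescence (ex 535/em 590) was read; parental cells received 10 uM forskolin + 100 uM RO 20-1724.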

[7] = biological target: Guanine nucleotide-binding protein G(i) subunit alpha-1 (Homo sapiens) (UniProt P63096); assay: qHTS Assay for Inhibitors of RGS12 GoLoco Motif Activity (Green Fluorophore) (AID 879);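 also: 0% = labeled peptide with Gαi1 and full inhibition = labeled peptide alone without protein; negative values mean loss of peptide binding seen as reduced polarization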
Sequence of Guanine nucleotide-binding protein G(i) subunit alpha-1 (Homo sapiens) (P63096 whole entry, looked up): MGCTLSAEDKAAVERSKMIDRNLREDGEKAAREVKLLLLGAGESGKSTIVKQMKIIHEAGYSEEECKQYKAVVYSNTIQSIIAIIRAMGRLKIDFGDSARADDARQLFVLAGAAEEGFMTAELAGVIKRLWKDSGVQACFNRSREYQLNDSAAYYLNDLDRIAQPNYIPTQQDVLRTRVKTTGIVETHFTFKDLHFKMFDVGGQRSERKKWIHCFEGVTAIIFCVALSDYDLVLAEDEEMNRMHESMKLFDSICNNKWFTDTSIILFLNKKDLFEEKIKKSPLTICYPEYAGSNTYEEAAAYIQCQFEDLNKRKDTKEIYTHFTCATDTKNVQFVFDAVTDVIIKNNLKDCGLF
How it was run: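 Fluorescence polarization assay: 50 nM Gαi1 with 10 nM FITC-labeled RGS12 GoLoco peptide in 10 mM Tris pH 7.5, 150 mM NaCl, 0.1 mM GDP, 0.05% NP40, 10 min at room temperature with compound.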

[8] = qHTS Assay for Identification of Small Molecule Agonists for Thrombopoietin (TPO) Signaling Pathway (AID 917); also: % is scaled to controls: 0 for no effect and ±100 for the full control effect
How it was run: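 We measured Glycoprotein IIb promoter–luciferase output in IL-3-starved Ba/F3 murine cells expressing the human TPO receptor after 24 hrs at 37 C with compounds and 26 pM TPO.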

[9] = biological target: Muscarinic acetylcholine receptor M1 (Rattus norvegicus) (UniProt P08482); assay: qHTS Assay for Antagonists of Acetylcholine Muscarinic M1 Receptor: Measurement of IP-One Response (AID 944); also: nearly all actives have a fitted effect of over 75% in size
Sequence of Muscarinic acetylcholine receptor M1 (Rattus norvegicus) (P08482 whole entry, looked up): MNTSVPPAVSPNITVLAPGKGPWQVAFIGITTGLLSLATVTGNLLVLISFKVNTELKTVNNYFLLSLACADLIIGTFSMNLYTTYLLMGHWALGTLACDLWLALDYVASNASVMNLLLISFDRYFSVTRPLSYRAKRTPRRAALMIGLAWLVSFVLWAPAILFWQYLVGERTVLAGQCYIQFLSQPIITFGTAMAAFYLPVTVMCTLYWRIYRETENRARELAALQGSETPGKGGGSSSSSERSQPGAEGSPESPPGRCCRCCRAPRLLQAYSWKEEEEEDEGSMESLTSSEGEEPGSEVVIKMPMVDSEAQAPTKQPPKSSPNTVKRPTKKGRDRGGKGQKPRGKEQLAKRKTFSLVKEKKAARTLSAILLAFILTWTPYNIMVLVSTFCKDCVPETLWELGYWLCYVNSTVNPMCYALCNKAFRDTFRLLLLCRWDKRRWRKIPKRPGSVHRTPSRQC
How it was run: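 CHO cells expressing rat M1 receptor, recovered overnight, were pre-incubated 10 min with compound, then stimulated 30 min with carbachol at EC80 (200 nM) in LiCl-containing buffer, pH 7.4. IP1 accumulation was read by HTRF (620/665 nm).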

[10] = biological target: Pyruvate kinase (Leishmania mexicana) (UniProt Q27686); assay: qHTS Validation Assay for Inhibitors of Leishmania Mexicana Pyruvate Kinase (AID 945);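 also: 0% = DMSO only neutral control wells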
Sequence of Pyruvate kinase (Leishmania mexicana) (Q27686 2-499 E452W): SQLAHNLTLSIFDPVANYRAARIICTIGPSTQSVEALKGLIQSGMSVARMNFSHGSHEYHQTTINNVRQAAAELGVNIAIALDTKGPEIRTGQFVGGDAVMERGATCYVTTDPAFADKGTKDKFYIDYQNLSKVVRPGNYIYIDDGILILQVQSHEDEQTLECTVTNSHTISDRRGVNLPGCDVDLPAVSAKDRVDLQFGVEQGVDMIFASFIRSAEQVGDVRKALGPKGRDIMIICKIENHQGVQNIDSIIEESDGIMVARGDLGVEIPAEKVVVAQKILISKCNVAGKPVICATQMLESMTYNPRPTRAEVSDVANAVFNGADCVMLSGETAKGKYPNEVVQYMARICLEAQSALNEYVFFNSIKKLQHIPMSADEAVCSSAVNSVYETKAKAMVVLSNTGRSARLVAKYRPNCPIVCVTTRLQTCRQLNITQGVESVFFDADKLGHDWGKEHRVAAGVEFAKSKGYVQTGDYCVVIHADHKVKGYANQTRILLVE
How it was run: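 Eight-point qHTS titrations in triplicate, data normalized to DMSO neutral control. Reaction: 0.2 nM LmPYK E451W mutant, 0.5 mM PEP, 0.1 mM ADP, 7 mM MgCl2, pH 7.2, one hour at room temperature; luminescent ATP detection.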

[11] = biological target: Pyruvate kinase PKM (Homo sapiens) (UniProt P14618); assay: qHTS Assay for Activators of Human Muscle Pyruvate Kinase (AID 954; active = well fitted curve in the direction sought with a large enough effect, not every such curve was filed as active;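 also: 0% = uninhibited enzyme and -100% = no enzyme or full thiadiazolimine inhibition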)
Sequence of Pyruvate kinase PKM (Homo sapiens) (P14618 whole entry, looked up): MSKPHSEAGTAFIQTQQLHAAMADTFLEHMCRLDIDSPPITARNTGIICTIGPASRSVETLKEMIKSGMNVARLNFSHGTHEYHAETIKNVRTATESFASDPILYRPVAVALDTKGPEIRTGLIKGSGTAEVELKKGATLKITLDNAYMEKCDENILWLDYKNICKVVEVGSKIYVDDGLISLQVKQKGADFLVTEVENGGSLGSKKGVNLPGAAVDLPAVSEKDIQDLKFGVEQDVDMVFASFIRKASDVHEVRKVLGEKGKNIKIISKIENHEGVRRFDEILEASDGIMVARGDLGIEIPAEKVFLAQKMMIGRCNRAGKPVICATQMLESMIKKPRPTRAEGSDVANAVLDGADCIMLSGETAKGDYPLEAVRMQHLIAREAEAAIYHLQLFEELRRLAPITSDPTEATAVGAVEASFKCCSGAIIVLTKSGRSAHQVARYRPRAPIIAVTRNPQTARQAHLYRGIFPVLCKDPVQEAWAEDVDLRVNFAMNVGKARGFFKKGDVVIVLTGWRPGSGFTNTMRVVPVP
How it was run: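 Luminescence from a luciferase ATP-detection/stop reagent reported PKM2 activity. Reactions contained 0.1 nM purified human enzyme, 0.5 mM PEP, 0.1 mM ADP and 7 mM MgCl2 at pH 7.2, run 1 h at RT.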

[12] = biological target: Alpha-galactosidase A (Homo sapiens) (UniProt P06280); assay: Counterscreen for Glucocerebrosidase Inhibitors: qHTS Assay for Human alpha-Galactosidase at pH 4.5 (AID 992); also: 0% is about no effect
Sequence of Alpha-galactosidase A (Homo sapiens) (P06280 whole entry, looked up): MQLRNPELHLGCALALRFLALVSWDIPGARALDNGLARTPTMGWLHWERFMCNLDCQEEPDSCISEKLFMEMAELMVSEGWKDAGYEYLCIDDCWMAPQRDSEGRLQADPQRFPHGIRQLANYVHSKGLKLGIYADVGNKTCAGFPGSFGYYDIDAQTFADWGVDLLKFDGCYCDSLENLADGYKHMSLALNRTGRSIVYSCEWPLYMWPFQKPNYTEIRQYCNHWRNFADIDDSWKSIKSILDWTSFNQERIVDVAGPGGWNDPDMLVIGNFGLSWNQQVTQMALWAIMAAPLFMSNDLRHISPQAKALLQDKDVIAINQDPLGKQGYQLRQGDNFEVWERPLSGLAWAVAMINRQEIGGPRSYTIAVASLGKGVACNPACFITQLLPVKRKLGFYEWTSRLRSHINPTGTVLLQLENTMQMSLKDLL
How it was run: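 Enzyme at 2 nM final was combined with compound (0.7 nM to 77 uM) and 80 uM 4-methylumbelliferyl alpha-D-galactopyranoside in 50 mM citric acid, 0.005% Tween-20, pH 4.5. After 20 min at room temperature, fluorescence was read (Ex 365/Em 440 nm); AC50 came from Hill fits.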

[13] = biological target: alpha-glucosidase (Oryza sativa, rice) (UniProt Q653V4); assay: Counterscreen for Glucocerebrosidase Inhibitors: qHTS Assay for Rice alpha-Glucosidase at pH 5.0 (AID 997);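 also: 0% = full activity with enzyme and -100% = basal without enzyme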
How it was run: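 Rice alpha-glucosidase (4 nM final) with 400 uM 4-methylumbelliferyl-alpha-D-glucopyranoside in citrate buffer pH 5.0, 20 min at room temperature, stopped at pH 10; fluorescence 365/440 nm, compounds 0.7 nM–77 uM, AC50 from Hill fits.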

[14] = Validation of Assay for Modulators of Lamin A Splicing (AID 1459; active = well fitted curve in the direction sought with a large enough effect in the signal ratio; the % refers to the signal ratio;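 also: cells exposed to compound for two days before reading; 0% is about no effect; ratio rise marks activators and ratio drop marks inhibitors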)
How it was run: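 Splicing correction is reported by an EGFP-containing lamin A minigene in stably transfected S3 HeLa cells, while DsRed2 controls for viability and nonspecific signal. Cells are exposed to compounds for 48 hrs before the GFP over RFP ratio is taken.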

[15] = biological target: DNA repair nuclease/redox regulator APEX1 (Homo sapiens) (UniProt P27695); assay: qHTS Validation Assay for Inhibitors of the Human Apurinic/apyrimidinic Endonuclease 1 (APE1) (AID 1705)
Sequence of DNA repair nuclease/redox regulator APEX1 (Homo sapiens) (P27695 whole entry, looked up): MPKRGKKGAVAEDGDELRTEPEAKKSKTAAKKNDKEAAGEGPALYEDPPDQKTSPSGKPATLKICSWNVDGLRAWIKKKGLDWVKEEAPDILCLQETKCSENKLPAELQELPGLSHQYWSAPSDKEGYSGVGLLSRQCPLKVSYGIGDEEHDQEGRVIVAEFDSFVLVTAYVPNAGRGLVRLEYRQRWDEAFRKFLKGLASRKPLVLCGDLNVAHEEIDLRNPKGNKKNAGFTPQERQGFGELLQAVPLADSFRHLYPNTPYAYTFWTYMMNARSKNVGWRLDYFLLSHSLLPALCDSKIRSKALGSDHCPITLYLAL
How it was run: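 Endonuclease activity of human APE1 is followed as dequenching when the enzyme incises a tetrahydrofuran abasic site in a short duplex labelled 5'-TAMRA/3'-BHQ-2 (50 nM final), after 15 min enzyme–compound preincubation at room temperature.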

[16] = Counterscreen for APE1 Inhibitors: Fluorescent Dye Displacement Validation Assay (AID 1707);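 also: plate controls were ThO with dsDNA and no compound for no effect and ThO without dsDNA for full effect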
How it was run: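 Thiazole Orange displacement from dsDNA: 250 nM ThO with 50 nM TAMRA-labelled abasic-site (tetrahydrofuran) duplex in 50 mM Tris-HCl pH7.5, 50mM NaCl, 2 mM MgCl2, 0.01% Tween-20. Loss of endpoint fluorescence (ex 480 nm, em 540 nm) flags DNA binders.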

[17] = biological target: Endonuclease 4 (Escherichia coli (strain K12)) (UniProt P0A6C1); assay: Counterscreen for APE1 Inhibitors: qHTS Validation Assay for Inhibitors of Endonuclease IV (AID 1708); also: % is scaled to controls: 0 for no effect and ±100 for the full control effect
How it was run: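 2 nM enzyme was preincubated with compounds for 15 min at room temperature in 50 mM Tris-HCl pH 7.5, 50 mM NaCl, 2 mM MgCl2, 1 mM DTT, 0.01% Tween-20. 50 nM THF-abasic TAMRA/BHQ-2 duplex substrate started the reaction.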

[18] = qHTS for differential inhibitors of proliferation of Plasmodium falciparum line 7G8 (AID 1815);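 also: parasite growth measured after three days of incubation; plate controls were vehicle wells for no effect and reference inhibitor wells for full effect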
[19] = qHTS for differential inhibitors of proliferation of Plasmodium falciparum line GB4 (AID 1816); details: Potency: Plasmodium falciparum GB4 proliferation inhibition;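 also: parasite growth measured after 72 h incubation; 0% = vehicle DMSO and -100% = reference inhibitor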

CN(C)CCCCSC(=N)N
inactive: activity change, negative = inhibition [1] 1.09% | activity, negative = inhibition [2] -29.5% | Potency [3] > 46 µM | Potency [4] > 46 µM | Potency [5] | Potency [6] | outcome [7] | Potency [8] | Potency [9] | Potency [10] | outcome [11] | outcome [12] | outcome [13] | outcome [14] | Potency [15] | Potency [16] | Potency [17] | Potency [18] | Potency [19]
